# A number with no mark means an inactive call. The rule behind the calls is not given here.
# System: HIV-1 nucleocapsid protein NCp7 (binding to TG oligonucleotide)
# Assay: HIV Nucleocapsid (AID 346);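 note: potency is for inhibitors that block NC binding and lower polarization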
# Conditions: HIV-1 NC / fluorescein-TGTGTGTG probe, fluorescence polarization
# Outline: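 Fluorescence polarization readout: labelled TG4xF oligo (10 nM) with 100 nM nucleocapsid protein, high-salt (250mM NaCl) Hepes pH 7.5 buffer containing zinc and fresh reducing agents. Compounds added by pin tool; incubation 1 hr, room temperature.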
# Potency is the fitted concentration of half-maximal effect.
row,Structure (SMILES),Potency
1,COc1cccc(Nc2ncc3nc(CCc4ccccc4)c(=O)n(C)c3n2)c1,> 4 µM
2,O=c1c(-c2ccc(Cl)cc2)nc2cnc(N3CCNCC3)nc2n1CCc1ccccc1,> 20 µM
3,COc1ccc(-n2c(=O)c(C)nc3cnc(Nc4ccccc4)nc32)cc1,> 20 µM
4,COCCn1c(=O)c(-c2cccs2)nc2cnc(OC)nc21,> 20 µM
5,COCCn1c(=O)c(-c2ccc(F)cc2)nc2cnc(N3CCOCC3)nc21,> 20 µM
6,CN(C)C(=O)c1ccc(-c2nc(NCc3cccnc3)c3ccccc3n2)cc1,> 20 µM
7,COCC(=O)N1CCC[C@@]2(CCN(c3ccccn3)C2)C1,> 20 µM
8,COc1cccc(-c2nc(NCc3cnc(C)cn3)c3ccccc3n2)c1,> 20 µM
9,CN(C)c1nc(-c2ccc3c(c2)OCO3)nc2ccccc12,> 20 µM
10,Cc1nc2cnc(N3CCOCC3)nc2n(C)c1=O,> 20 µM
11,COc1ccc(NC(=O)N2CCC3(CC2)CCN(C(=O)c2cc(C(F)(F)F)cc(C(F)(F)F)c2)CC3)cc1,> 20 µM
12,Cc1ccccc1-c1nc(NCCN2CCOCC2)c2ccccc2n1,> 20 µM
13,COc1ccc(-c2nc3cnc(N4CCN(C)CC4)nc3n(C3CC3)c2=O)cc1,> 20 µM
14,Cc1ccccc1-c1nccc(-n2ccnc2)n1,> 20 µM
15,COc1cccc(Cn2c(=O)c(-c3cccc(C#N)c3)nc3cnc(N4CCN(C)CC4)nc32)c1,> 20 µM
16,c1ccc(CNc2ncncc2-c2cccnc2)cc1,> 20 µM
17,CC(=O)N1CCC2(CC1)CCN(c1ccccc1)CC2,> 20 µM
18,O=C(c1cnccn1)N1CCC2(CCN(Cc3nccs3)CC2)CC1,> 20 µM
19,CNc1nc(-c2ccccc2C)nc2ccccc12,> 20 µM
20,COc1cccc(Cn2c(=O)c(-c3cccs3)nc3cnc(OCc4ccccc4)nc32)c1,> 20 µM

row,Structure (SMILES),Potency
1,COc1ccccc1CN1CC[C@@]2(CCCN(C(=O)c3cc(C(F)(F)F)cc(C(F)(F)F)c3)C2)C1,> 20 µM
2,CS(=O)(=O)Nc1cccc(-c2nccc(NCc3cccs3)n2)c1,> 20 µM
3,N#Cc1cccc(NC(=O)N2CC[C@@]3(CCCN(C(=O)c4cccc(F)c4)C3)C2)c1,> 20 µM
4,COc1ccc(-c2nc3cnc(OC)nc3n(Cc3cccs3)c2=O)cc1,> 20 µM
5,FC(F)(F)c1ccccc1-c1nccc(NCc2cccs2)n1,> 20 µM
6,Cc1noc(C)c1-c1cc(NC2CCNCC2)ncn1,> 20 µM
7,COCC(=O)N1CCC2(CC1)CCN(C(c1ccccc1)c1ccccc1)CC2,> 20 µM
8,COCC(=O)N1CCC[C@@]2(CCN(C(=O)Nc3cccc(F)c3)C2)C1,> 20 µM
9,CN(Cc1ccco1)c1ncncc1-c1ccccc1Cl,> 20 µM
10,COc1ncc2nc(-c3ccccc3)c(=O)n(C3CC3)c2n1,> 20 µM
11,O=C(c1cc(C(F)(F)F)cc(C(F)(F)F)c1)N1CCC2(CC1)CN(Cc1ccccc1)C2,> 20 µM
12,O=C(c1cnccn1)N1CCC2(CCN(Cc3ccncc3)CC2)CC1,> 20 µM
13,CN1CCCC2(CCN(S(=O)(=O)c3ccccc3)CC2)C1,> 20 µM
14,CN(Cc1ccco1)c1ncnc2ccc(-c3ccccc3C#N)cc12,> 20 µM
15,O=C(Nc1ccccc1)N1CC[C@@]2(CCCN(C(=O)c3ccco3)C2)C1,> 20 µM
16,N#Cc1cccc(-c2nc(NCc3cccnc3)c3ccccc3n2)c1,> 20 µM
17,Cc1cccc(CNc2nc(-c3cccc(NS(C)(=O)=O)c3)nc3ccccc23)c1,> 20 µM
18,COc1ccccc1CN1CC2(CCN(C(=O)c3cnccn3)CC2)C1,> 20 µM
19,CS(=O)(=O)Nc1cccc(-c2nc(Nc3ccncc3)c3ccccc3n2)c1,> 20 µM
20,COCCn1c(=O)c(-c2cc(F)cc(F)c2)nc2cncnc21,> 20 µM

# — PubChem BioAssay (NCATS)
